Screening data (PubChem BioAssay)
Vif inh = inhibitors of HIV Vif | 340,000 tested, 0.35% active | inhibition, % at 7.49 µM | HEK293T cells, Vif self-association by quenched fluorescence, imaging, 24 h; in the data active = inhibition above about 50%, passing the limit was not always enough; inconclusive = no clear call, values can overlap the other calls; inactive = below about 31%
FGF22 binding-1 = FGF22 (human) thermal shift binding. Q9HCT0. recombinant FGF22 thermal shift, SYPRO orange fluorescence; percent of sucrose octasulfate shift, DMSO zero. activity (Tm shift, normalised), % at 9.99 µM. 340,000 tested, 1.5% active. AID 651658;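 active = mean Tm shift, scaled 0 neutral to 100 positive control, at about 1.3% or above, every replicate too, limit read from the data; inconclusive = no clear call, values can overlap the other calls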
Target sequence (Q9HCT0 whole entry, looked up): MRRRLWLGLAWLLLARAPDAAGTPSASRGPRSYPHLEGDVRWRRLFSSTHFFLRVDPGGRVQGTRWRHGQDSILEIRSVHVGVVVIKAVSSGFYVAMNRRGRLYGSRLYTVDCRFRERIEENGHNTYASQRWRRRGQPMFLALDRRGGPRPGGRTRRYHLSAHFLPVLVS
CFTR F508del cor = correctors of CFTR F508del function in bronchial epithelial cells | CFBE cells, YFP halide quenching; stimulated with forskolin plus potentiator P3; % fluorescence drop versus neutral controls | activity (quench increase), % at 7.58 µM | 350,000 tested, 0.36% active | AID 720511;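 active = mean added fluorescence quench of at least 8% versus neutral control, with both replicates also reaching 8%; inconclusive = only one of the mean or replicate conditions met; inactive = mean below 8% and not both replicates reaching 8%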;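 also: cells transiently co-express mutant CFTR-F508del with the halide-sensitive YFP; corrector assay measuring rescue of mutant channel to the surface after 24 h compound exposure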
FGF22 binding-2 = binds human FGF22 shifting its melting temperature; AID 720646; thermal shift activity, °C (ΔTm) at 38 µM; shares compounds with FGF22 binding-1; 1,000 tested, 2% active; recombinant FGF22 thermal shift, SYPRO orange fluorescence;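 active = fitted rise in melting shift crosses a set limit at or below the top valid dose tested; inconclusive = flat fit at mid-level activity, or a poor quality fit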
TSA no protein = counter-screen for FGF22 binders: compound-only thermal shift, no protein | 1,000 tested, 2% active | AC50, µM (series often up to 38 µM) | shares compounds with FGF22 binding-1 | compound-only SYPRO orange thermal shift counter-screen;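 active = rising signal whose fitted curve reaches the 0.54 level within the top valid dose, showing a melting point, actives reach about 13 µM in these data; inactive = the rest, including activity in the opposite direction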; also: value is where the raw curve crosses a fixed level and not half-maximal
The depositor's hits bear a star; i = inactive; ? = inconclusive; nt = not tested or not shown; [ ] = remark or other dose. Rows were chosen to be rich in hits. Some 1.7% of all compounds tested hit in one or more screens of this group.

SMILES | Vif inh | FGF22 binding-1 | CFTR F508del cor | others
COCC(=O)Nc1ccc2c(c1)[C@@H]1C[C@H](CC(=O)NCc3ccc4c(c3)OCO4)O[C@@H](CO)[C@@H]1O2 | nt | -1 | -1
COc1ccc(/C=N/NC(=O)c2cccc([N+](=O)[O-])c2)cc1OC | 0 | 1.6* | 0 | FGF22 binding-2=0.034;TSA no protein=i
O=C(Nc1ccc(F)cc1)N[C@H]1CC[C@@H](CCn2cc(-c3ccccc3F)nn2)O[C@H]1CO | nt | 1.4* | -3 | FGF22 binding-2=-0.079;TSA no protein=i
Cc1nc2cc(C(=O)NCc3ccc4c(c3)OCO4)ccc2n1-c1ccc(Br)cc1 | 2 | 1.6* | nt | FGF22 binding-2=-0.051;TSA no protein=i
O=C(NN1C(=O)CSC1=S)C(=O)NN1C(=O)CSC1=S | -11 | 2.4* | -6 | FGF22 binding-2=-0.042;TSA no protein=i
CC1(C)Cc2c(c(-c3ccco3)nc3sc4c(NCCCO)ncnc4c23)CO1 | -5 | 0 | 7
O=C(N/N=C\c1c[nH]c2ccccc12)c1ccc(O)cc1 | -12 | 6.7* | 1 | TSA no protein=i
Cc1nn(-c2ccccc2)c(C)c1/C=N/NC(=O)c1cc(-c2cccs2)[nH]n1 | 1 | 1.6* | 4 | FGF22 binding-2=-0.17;TSA no protein=i
CCOC(=O)N1CCC(=NNC(=O)c2cc3ccccc3cc2O)CC1 | 2 | nt | nt
CCC(=O)Nc1cc(C(=O)OCC(=O)c2ccc(Cl)cc2Cl)ccc1C | -22 | nt | nt
COc1cc(CNCc2ccccn2)ccc1OCc1ccc(Cl)cc1Cl | -7 | nt | nt
COc1ccc(S(=O)(=O)N(C)C[C@H]2OCCCC[C@H](C)Oc3ccc(NC(=O)C4CCCCC4)cc3C(=O)N([C@@H](C)CO)C[C@@H]2C)cc1 | nt | nt | -6
CCOc1ccc(-c2cc(C(=O)N/N=C/c3cccnc3)c3ccccc3n2)cc1 | -6 | 2.5* | -1 | FGF22 binding-2=-0.12;TSA no protein=i
CCOC(=O)c1sc(NC(=O)Nc2ccccc2)cc1C | 3 | 2.1* | nt | FGF22 binding-2=-0.38;TSA no protein=i
O=C(Nc1ccc(C(=O)O)cc1)Nc1ccc([N+](=O)[O-])cc1 | 9 | 1.9* | -3 | FGF22 binding-2=0.089;TSA no protein=i
O=C(N/N=C/c1ccco1)C1CC1c1ccccc1 (configuration not stated) | -13 | 0 | nt
Cc1cccc(S(=O)(=O)N(C)C[C@@H]2OCc3ccccc3-c3c(n(C)c4ccccc34)C(=O)N([C@@H](C)CO)C[C@@H]2C)c1 | nt | 0 | -2
O=C(Cc1ccccc1)Nc1cccnc1 | 0 | 0 | 0
C[C@@H]1CN([C@H](C)CO)S(=O)(=O)c2ccc(-c3ccccc3F)cc2O[C@H]1CN(C)C(=O)C1CC1 | nt | 0 | 1
CNC(=O)C[C@@H]1CC[C@@H]2[C@@H](COc3ccc(NC(=O)c4ccc(OC)cc4)cc3C(=O)N2C)O1 | nt | 0 | 0
NC(c1ccc(F)c(F)c1)c1nc(-c2cncnc2)cs1 (configuration not stated) | 13 | 38* | -2 | FGF22 binding-2=0.11;TSA no protein=i
CCCCN1C(=O)CC(C(=O)O)C1c1ccc(OC)cc1 (configuration not stated) | 0 | nt | nt
CC(=O)N(C)C[C@H]1Oc2ncc(C#Cc3ccc(F)cc3)cc2C(=O)N([C@@H](C)CO)C[C@H]1C | nt | 0 | 1
O=C(CNS(=O)(=O)c1ccccc1)OCC(=O)c1c[nH]c2ccccc12 | 11 | 2.1* | 0 | FGF22 binding-2=0.1;TSA no protein=i
CCN(CC)c1ccc(/C=N/NC(=O)c2cc3ccccc3[nH]2)cc1 | 19 | 0 | -2
SMILES | Vif inh | FGF22 binding-1 | CFTR F508del cor | others
CN(CC(=O)NCCc1ccc(S(N)(=O)=O)cc1)CC(=O)Nc1ccccc1Cl | 1 | 0 | 2
CCCSc1ncnc2[nH]ncc12 | 6 | 46* | 0 | FGF22 binding-2=0.1;TSA no protein=i
C[C@H](NC(=O)[C@H]1[C@H](CO)[C@H]2Cn3c(ccc(C4=CCCC4)c3=O)[C@H]2N1C)c1ccccc1 | nt | nt | 3
CS(=O)(=O)N1[C@H](C#N)[C@H](c2ccc(-c3ccccc3F)cc2)[C@@H]1CO | nt | 0 | 1
CO[C@H]1CC[C@H]2CCN(C)C(=O)CCCN(C)C(=O)c3cccc(C#N)c3OC[C@@H]1O2 | nt | 0 | nt
COc1ccc(NC(=O)N(C)C[C@H]2Oc3ccc(NC(=O)Nc4ccc5c(c4)OCO5)cc3C(=O)N([C@@H](C)CO)C[C@H]2C)cc1 | nt | 0 | -3
O=C(NCC(=O)N(CC1CCCO1)C(C(=O)NC1CCCCC1)c1cccnc1)c1cccs1 (configuration not stated) | -9 | 18* | -2 | FGF22 binding-2=0.14;TSA no protein=i
c1ccc2[nH]c(CCCCCc3nc4ccccc4[nH]3)nc2c1 | nt | 0 | -1
CCOC(=O)c1c(N)sc(C(=O)Nc2ccccc2)c1C | -1 | 2.9* | 0 | FGF22 binding-2=-0.18;TSA no protein=i
Cc1ccc(NC(=O)c2cc(S(=O)(=O)N(C)C)ccc2N2CCCC2)cc1S(=O)(=O)N(C)C | 0 | -1 | 2
Oc1ccc(C=NNC(=S)Nc2ccccc2)nc1 | -5 | 1.5* | 6 | FGF22 binding-2=0.039;TSA no protein=i
CCOC(=O)C1(C)CCCN(C(=O)c2ccccc2)C1 (configuration not stated) | -3 | 0 | 3
Cn1cccc1Cc1nnc(SCC(=O)N2CCCCCC2)n1CCc1ccccc1 | -6 | 0 | 2
C[C@H]1CN([C@@H](C)CO)C(=O)Cc2cc(NS(=O)(=O)c3ccccc3)ccc2O[C@@H]1CN(C)Cc1ccncc1 | nt | 0 | 0
O=C(C[C@@H]1CC[C@@H]2[C@H](COC[C@@H](O)CN2Cc2cccc(Cl)c2)O1)NCC1CCCCC1 | nt | 0 | 1
CCCN(C)C[C@H]1OCCCC[C@@H](C)Oc2ccc(NC(=O)Nc3ccc(OC)cc3)cc2C(=O)N([C@H](C)CO)C[C@@H]1C | nt | 1 | 0
CCCCOc1ccc(/C(O)=C2/C(=O)C(=O)N(Cc3cccnc3)C2c2ccncc2)c(C)c1 (configuration not stated) | -2 | nt | nt
COc1ccc(NS(=O)(=O)c2ccc(N3CCOCC3)c(NC(=O)C(C)C)c2)cc1 | -3 | 0 | 2
Cc1ccc(S(=O)(=O)N[C@@H]2CC[C@H](CC(=O)NC3CCCCC3)O[C@H]2CO)cc1 | nt | 0 | 1
O=[N+]([O-])c1ccc(/C=N/Nc2ccc3ccccc3c2)o1 | 2 | 2.1* | 1 | FGF22 binding-2=-0.088;TSA no protein=i
CN(c1ccccc1)S(=O)(=O)c1cccc(NC(=O)c2ccc3ncsc3c2)c1 | -8 | 1.4* | 2 | FGF22 binding-2=-0.047;TSA no protein=i
COc1ccc(-c2cn(CC[C@@H]3CC[C@@H](NC(=O)Nc4ccc(F)cc4)[C@H](CO)O3)nn2)cc1 | nt | nt | -5 | FGF22 binding-2=-0.17[42 µM];TSA no protein=i
CCCCC(=O)Nc1ccc(C(=O)NCCc2ccccc2)cc1 | -4 | nt | nt
COCC(=O)N(C)C[C@@H]1Oc2cc(-c3ccc(C)cc3)ccc2S(=O)(=O)N([C@@H](C)CO)C[C@H]1C | nt | 0 | 0
CO[C@@H]1CN(C)C(=O)c2cc(NC(=O)Nc3ccccc3F)ccc2OC[C@H](C)N(C)C[C@H]1C | nt | 0 | 1
